# Data as given in article PMC11062922 (Nature Chemical Biology, 2023).
# Read-outs that look alike come from different tables or passages of the source.
# Assays:
# Set-up in all cases: species or system human, MV4-11 + K-562 + COLO205 + SK-N-BE2 + OVCAR-8
# CDK9 = conditions: read-out: apparent Kd, n = 1
# NEK3 = conditions: read-out: apparent Kd; compound concentrations:100 nM and 1000 nM (sheet 'Samples'); n = 1
# CLK1 = conditions: read-out: apparent Kd, compound concentrations: 100 nM and 1000 nM (sheet 'Samples'), n = 1
# CLK4 = conditions: read-out: apparent Kd, compound concentrations: 100 nM and 1000 nM (sheet 'Samples'), n = 1
# CSNK2A1;CSNK2A3 = conditions: read-out: apparent Kd; compound concentrations: 100 nM and 1000 nM (sheet 'Samples'), CATDS: 0.234359592666399; n = 1
# CSNK2A2 = conditions: read-out: apparent Kd; compound concentrations: 100 nM and 1000 nM (sheet 'Samples'), CATDS: 0.363288777813424; n = 1
# DYRK1A = conditions: read-out: apparent Kd, n = 1
# CDK7 = conditions: read-out: apparent Kd, n = 1
# CDKL5 = conditions: read-out: apparent Kd, n = 1
# ERCC2 = conditions: read-out: apparent Kd, n = 1
# FLT3 = conditions: read-out: apparent Kd; compound concentrations: 100 nM and 1000 nM (sheet 'Samples'), CATDS: 7.2287914746840001E-2; n = 1
# GSK3A = conditions: read-out: apparent Kd; compound concentrations: 100 nM and 1000 nM (sheet 'Samples'), CATDS: 6.4716553061548596E-2; n = 1
# GSK3B = conditions: read-out: apparent Kd; compound concentrations: 100 nM and 1000 nM (sheet 'Samples'), CATDS: 9.1324175022244006E-2; n = 1
# ICK = conditions: read-out: apparent Kd; compound concentrations: 100 nM and 1000 nM (sheet 'Samples'), CATDS: 7.1869443211344197E-2; n = 1
# PIP4K2C = conditions: read-out: apparent Kd, n = 1
# TGFBR2 = conditions: read-out: apparent Kd; compound concentrations: 100 nM and 1000 nM (sheet 'Samples'), CATDS: 0.19336486168442599; n = 1
# CDK6 = conditions: read-out: apparent Kd, n = 1
# EGFR = conditions: read-out: apparent Kd; compound concentrations: 100 nM and 1000 nM (sheet 'Samples'), CATDS: 0.84328926118449798; n = 1
# DJA1 = system: T1, DJA1; conditions: read-out: apparent Kd; compound concentrations:100 nM and 1000 nM (sheet 'Samples'); n = 1
# T1 construct: gene DNAJA1
# MAPK14 = conditions: read-out: apparent Kd, n = 1
# MAPK10 = conditions: read-out: apparent Kd; compound concentrations:100 nM and 1000 nM (sheet 'Samples'); n = 1
# MAPK9 = conditions: read-out: apparent Kd; compound concentrations:100 nM and 1000 nM (sheet 'Samples'); n = 1
# MAPKAPK2 = conditions: read-out: apparent Kd; compound concentrations:100 nM and 1000 nM (sheet 'Samples'); n = 1
# NLK = conditions: read-out: apparent Kd; compound concentrations:100 nM and 1000 nM (sheet 'Samples'); n = 1
# PRKAA2 = conditions: read-out: apparent Kd; compound concentrations:100 nM and 1000 nM (sheet 'Samples'); n = 1
# TNK2 = conditions: read-out: apparent Kd; compound concentrations:100 nM and 1000 nM (sheet 'Samples'); n = 1
# PRKAG2 = conditions: read-out: apparent Kd; compound concentrations: 100 nM and 1000 nM (sheet 'Samples'), CATDS: 0.49360231247915698; n = 1
# TESK1 = conditions: read-out: apparent Kd; compound concentrations: 100 nM and 1000 nM (sheet 'Samples'), CATDS: 0.50795455679108803; n = 1
# [1] = compound concentrations:100 nM and 1000 nM (sheet 'Samples')
structure (smiles),measurement,setting,value
Nc1n[nH]c2cnc(-c3ccccc3)cc12 [SB-642124-AAA],potency estimated from few doses,CDK9; [1],1400 nM
same,potency estimated from few doses,NEK3,1820 nM
CCOc1ccccc1CCNC1=NC(=O)/C(=C/c2ccc3ncccc3c2)S1 [RO4503314-000],potency estimated from few doses,CLK1; CATDS: 0.17433508542258599,469 nM
same,potency estimated from few doses,CLK4; CATDS: 0.16932447657893401,505 nM
same,potency estimated from few doses,CSNK2A1;CSNK2A3,246 nM
same,potency estimated from few doses,CSNK2A2,118 nM
same,potency estimated from few doses,"DYRK1A; compound concentrations: 100 nM and 1000 nM (sheet 'Samples'), CATDS: 0.15776551091334201",615 nM
FC(F)(F)c1cc(Br)cc(Nc2nccc(-c3cnn4ncccc34)n2)c1 [GW810578X],potency estimated from few doses,"CDK7; compound concentrations: 100 nM and 1000 nM (sheet 'Samples'), CATDS: 5.1614283275692202E-2",1740 nM
same,potency estimated from few doses,"CDK9; compound concentrations: 100 nM and 1000 nM (sheet 'Samples'), CATDS: 7.5250343499568897E-2",461 nM
same,potency estimated from few doses,"CDKL5; compound concentrations: 100 nM and 1000 nM (sheet 'Samples'), CATDS: 0.13413982703885399",127 nM
same,potency estimated from few doses,CLK1; CATDS: 0.18636177679303401,72.6 nM
same,potency estimated from few doses,CLK4; CATDS: 0.17259551294748199,82 nM
same,potency estimated from few doses,"DYRK1A; compound concentrations: 100 nM and 1000 nM (sheet 'Samples'), CATDS: 5.4131433130879598E-2",1410 nM
same,potency estimated from few doses,"ERCC2; compound concentrations: 100 nM and 1000 nM (sheet 'Samples'), CATDS: 5.1102609842245399E-2",1830 nM
same,potency estimated from few doses,FLT3,516 nM
same,potency estimated from few doses,GSK3A,724 nM
same,potency estimated from few doses,GSK3B,282 nM
same,potency estimated from few doses,ICK,525 nM
same,potency estimated from few doses,"PIP4K2C; compound concentrations: 100 nM and 1000 nM (sheet 'Samples'), CATDS: 4.9119421247087701E-2",2250 nM
same,potency estimated from few doses,TGFBR2,68.5 nM
CNC(=O)c1cccc(C#Cc2cncnc2Nc2ccc(OCc3cccc(F)c3)c(Cl)c2)c1 [GW772405X],potency estimated from few doses,"CDK6; compound concentrations: 100 nM and 1000 nM (sheet 'Samples'), CATDS: 0.35534490355550902",1780 nM
same,potency estimated from few doses,EGFR,182 nM
O=C(Nc1n[nH]c2cc(-c3ccsc3)ccc12)C1CC1 [SB-732932_KCGS],potency estimated from few doses,CDK6; [1],1430 nM
same,potency estimated from few doses,CDKL5; [1],1820 nM
same,potency estimated from few doses,DJA1,2070 nM
same,potency estimated from few doses,DYRK1A; [1],1670 nM
same,potency estimated from few doses,MAPK14; [1],1560 nM
Cl.Cn1c(=O)c(Oc2ccccc2)cc2cnc(NC3CCOCC3)nc21 [RO3304757-001],potency estimated from few doses,CDK7; [1],1310 nM
same,potency estimated from few doses,ERCC2; [1],1500 nM
same,potency estimated from few doses,MAPK10,984 nM
same,potency estimated from few doses,"MAPK14; compound concentrations: 100 nM and 1000 nM (sheet 'Samples'), CATDS: 0.27428845343206798",68.9 nM
same,potency estimated from few doses,MAPK9,349 nM
same,potency estimated from few doses,MAPKAPK2,64.7 nM
same,potency estimated from few doses,NLK,148 nM
same,potency estimated from few doses,PIP4K2C; [1],896 nM
same,potency estimated from few doses,PRKAA2,1770 nM
same,potency estimated from few doses,TNK2,1160 nM
COc1ccc(Nc2nccc(N3CCC(NC(=O)Nc4cc(C)ccc4C)C3)n2)cc1 (centres unmarked) [GSK1379741A],potency estimated from few doses,"CDKL5; compound concentrations: 100 nM and 1000 nM (sheet 'Samples'), CATDS: 0.50656570893737995",1860 nM
same,potency estimated from few doses,PRKAG2,1960 nM
CCn1c(-c2c(N)noc2C)nc2cnccc21 [SB-737856],potency estimated from few doses,"CDKL5; compound concentrations: 100 nM and 1000 nM (sheet 'Samples'), CATDS: 0.49229073825052599",1930 nM
same,potency estimated from few doses,TESK1,1820 nM
